# Screening data deposited in PubChem BioAssay by National Center for Advancing Translational Sciences (NCATS).
# Pf growth 48h: Primary qHTS for delayed death inhibitors of the malarial parasite plastid, 48 hour incubation; Potency, µM (highest dose often 28.7 µM), hits mostly inhibitors; AID 504832, 2011; 310,000 compounds, 5.9% hits; P. falciparum luciferase growth in erythrocytes, 48 h
#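 Erythrocytes infected with P. falciparum carrying an integrated firefly luciferase reporter (2% hematocrit, 0.1% parasitemia final) were exposed to compounds in RPMI 1640 with 0.5% Albumax at 37 C, 5% CO2. Growth inhibition was scored as reduced luminescence.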
# SARS PLP yeast: qHTS of Yeast-based Assay for SARS-CoV PLP. S. cerevisiae expressing SARS-CoV PLpro, growth rescue. Potency, µM (titrated, usually from 32.9 µM), most hits filed as activators. 330,000 compounds, 0.19% hits. AID 485353, 2010; calls by dose curve; also: nearly all actives have a fitted effect of over 55% in size
# NS1 inh: qHTS Assay for Inhibitors of Influenza NS1 Protein Function. 270,000 compounds, 0.4% hits. Potency, µM (highest dose often 46.1 µM). AID 2326, 2010; calls by dose curve; also: actives are rising curves; nearly all actives have a fitted effect of over 50% in size
#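 Compounds were scored for reversing the slow growth caused by influenza A NS1 in S. cerevisiae, measured by optical density at 600 nm. Assay medium contained 2% galactose at pH 6.0; NS1-free yeast of the same strain were the positive control.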
# Pf growth 96h: Primary qHTS for delayed death inhibitors of the malarial parasite plastid, 96 hour incubation; Potency, µM (doses to about 28.7 µM), hits mostly inhibitors; P. falciparum luciferase reporter growth, 96 h; AID 504834, 2011; 320,000 compounds, 6.9% hits
#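 Infected RBCs, 2% Hct / 0.05% parasitemia final; luciferase-reporter P. falciparum; cpd 96 h, 37 C, 5% CO2; luciferase detection reagent; luminescence.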
# Cycloheximide cs: Cycloheximide Counterscreen for Small Molecule Inhibitors of Shiga Toxin. cell reporter, cycloheximide protein synthesis inhibition counterscreen. max response, %. 300,000 compounds, 12% hits; in the data active = max response mostly above about 13%, no sharp cut-off; inactive = mostly below about 14%; also: read at 38.3 µM for the half of the compounds with a filed dose
# Shiga toxin inh: A qHTS for Small Molecule Inhibitors of Shiga Toxin | Vero cells, Shiga toxin protein synthesis inhibition reporter | inhibition, % at 38.7 µM | 290,000 compounds, 9.2% hits | AID 2315, 2010; in the data active = inhibition mostly above about 28%, no sharp cut-off; inactive = mostly below about 43%
# Hits are given with their value; - = inactive; ? = inconclusive; . = not tested or not shown; [ ] = another dose, or the depositor's remark. A selection: hits, their analogues and other compounds. The true share with any hit is near 21%. Unless noted, calls follow the shape of the dose curve; as a rule, active = well fitted inhibition curve with a large enough effect; inconclusive = small, poorly fitted or top-dose-only effect, or another doubt; inactive = no such curve, though single readings can be large or run the other way.
SMILES,Pf growth 48h,SARS PLP yeast,NS1 inh,Pf growth 96h,Cycloheximide cs,Shiga toxin inh
COc1ccc(NC(=O)CSc2nc3n[nH]c(C)c3c(=N)n2-c2ccc(Cl)c(C)c2)cc1OC,?,-,-,?,-,-
CCC1Nc2ncnc(N3CCN(c4ccccc4)CC3)c2N(Cc2ccc(OC)cc2)C1=O (stereo not given),12µM,-,.,12µM,.,.
COC(=O)C(CC(C)C)NC(=O)c1cccs1 (stereo not given),-,-,-,-,-,-
CC(=S)c1c(C)cc2cc(C)ccn12,-,-,-,-,-,-
O=C(NC(=O)c1ccccc1F)OCc1ccc(Cl)cc1Cl,-,-,-,-,26.4,69.3
O=C(COc1ccccc1Cl)Nc1ccc(-c2nc3ccccc3s2)cc1,.,.,.,.,38,-
CC(=O)c1ccc(NC(=O)C(C)Sc2nnc3ccccn23)cc1 (stereo not given),?,-,.,9.28µM,.,.
Cc1c(C(=O)O)sc2nc(/C=C/c3ccccc3OC(F)F)[nH]c(=O)c12,-,-,-,13µM,-,-
N#CCSc1nnc(-c2sc3ccccc3c2Cl)o1,-,-,-,-,42,-
O=C1C(Nc2ccccc2)=C/C(=N/S(=O)(=O)c2cccs2)c2ccccc21,0.522µM,-,-,0.522µM,-,-
Cc1nc(CCNC(=O)C2CCC(=O)N(Cc3cccc(F)c3)C2)sc1C (stereo not given),-,?,-,-,-,-
Fc1ccc2nc(C(F)(F)F)cc(N3CCOCC3)c2c1,-,-,-,-,-,-
COc1ccc(OC)c(S(=O)(=O)N2CCC(C(=O)Nc3cc(C)ccc3C)CC2)c1,.,-,-,13.1µM,-,-
CN(C)CCCN(C(=O)c1ccc(S(=O)(=O)N2CCCCC2)cc1)c1nc2cc3c(cc2s1)OCO3,11.7µM,-,-,-,-,-
Cc1ccccc1Nc1nc(-c2cccnc2)nc2ccccc12,?,-,-,?,-,-
CN1C(=O)S/C(=C/c2ccc(OCc3cccc(C(=O)O)c3)cc2)C1=O,-,-,-,-,35,37
COCCCNC(=O)/C(C#N)=C/c1c(N2CCN(c3cccc(Cl)c3)CC2)nc2c(C)cccn2c1=O,?,-,-,?,-,-
O=C(Cc1ccccc1)NN1C(=O)/C(=C/c2ccccc2C(=O)O)SC1=S,-,-,.,12µM,-,-
COc1ccccc1NC(=O)C1=C(C)NC2=C(C(=O)CC(c3ccc(OC)c(OC)c3)C2)C1c1coc2ccccc2c1=O (stereo not given),12µM,-,-,-,-,-
FC(F)Oc1ccc(NC(=S)NC2CCSc3ccccc32)cc1 (stereo not given),-,-,-,-,-,-
CC(=O)c1cccc(NC(=S)NC2CCCCC2)c1,-,-,-,-,-,-
COc1ccc(C(C#N)N2CCCCCC2)cc1OC (stereo not given),-,-,?,-,-,-
CSC(=S)NCc1cccnc1,?,-,-,-,-,-
O=C(NNS(=O)(=O)c1ccccc1[N+](=O)[O-])c1cccnc1,-,-,-,?,-,-
Cc1oc(-c2ccc(Cl)cc2)nc1CS(=O)CC(=O)NCCCN1CCCC(C)C1 (stereo not given),-,.,-,-,-,-
SMILES,Pf growth 48h,SARS PLP yeast,NS1 inh,Pf growth 96h,Cycloheximide cs,Shiga toxin inh
O=C(CN1CCN(S(=O)(=O)c2ccc(Cl)cc2)CC1)NCC1(N2CCOCC2)CCCCC1,?,-,.,?,.,.
CCSc1ncc(CO)c(N)n1,-,-,-,?,-,-
CC(C)(C)C(=O)Nc1cc(C(F)(F)F)ccc1N1CCOCC1,?,-,-[9.22 µM],-,-,-
Cc1cc(C)nc(SCc2nnc(SCC(=O)Nc3nccs3)n2Cc2ccco2)n1,-,-,-,-,-,-
Cc1ccnc2c1ccc1c(C)ccnc12,2.62µM,-,.,4.65µM,.,.
COc1ccc(N2C(=O)C(F)(F)C2c2ccccc2F)cc1 (stereo not given),-,-,.,?,-,-
O=C(O)c1ccc(/C=N/Nc2ccc(Cl)nn2)cc1,-,-,-,-,-,-
Cc1cc(=O)oc(C)c1C(=O)OC(C(=O)c1ccccc1)c1ccccc1 (stereo not given),-,-,-,?,-,-
O=C(NCCc1ccc(Cl)cc1)c1cccs1,-,-,.,?,42,134
O=C(c1ccccc1Cl)N1CCC(N2CCC(C(=O)N3CCCC3)CC2)CC1,-,-,-,?,24,-
CC(NC(=O)c1ccccc1)c1nnc(SCC(=O)Nc2nnc(C3CC3)s2)n1C (stereo not given),?,-,.,?,.,.
